Among the test systems are DU-145 prostate; K-562 leukemia; MALME-3M melanoma; MDA-MB-231 breast; RXF 393 renal; SF-268 CNS; SF-295 CNS; SF-539 CNS; UACC-257 melanoma; M14 melanoma.
What all share (assay): NCI-60 one-dose screen, 48 h (100 = growth as untreated, 0 = no growth, -100 = all killed)
What all share (conditions): 10 µM unless noted

Values joined by “and” are separate entries in the source; they are usually repeats but may differ in a detail not shown here. Equal entries are not always repeated. The panel holds about 83,000 compounds, 20% with a hit somewhere; the sample as a whole holds those more often.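 Assay: single dose, 48 h. Readout: percent growth (0 = no net growth; negative = cell death). Active: <10.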 Active and inactive are the calls of the source.

`N=C(N=C(N)N)N1CCOCC1`: the growth in the assay with DU-145 prostate is 102% (inactive) and 106% (inactive); in the assay on K-562 leukemia, 106% (inactive) and 112% (inactive); with MALME-3M melanoma it was 90.6% (inactive) and 108% (inactive); in the assay with MDA-MB-231 breast, 104% (inactive) and 99.2% (inactive); in the assay on RXF 393 renal, 111% (inactive); in the assay on SF-268 CNS, 104% (inactive) and 102% (inactive). For the same compound, the growth was 110% (inactive) and 96.9% (inactive) with SF-295 CNS; 105% (inactive) and 95.9% (inactive) in the assay on SF-539 CNS; 107% (inactive) and 104% (inactive) in the assay on UACC-257 melanoma; 91.1% (inactive) and 97.2% (inactive) in the assay with M14 melanoma.

As for `CCN(CC)CCO/N=C1\CC(c2ccc(OC)c(OC)c2)Oc2ccccc21` (stereo not given), the growth is 105% (inactive) with DU-145 prostate; 82.6% (inactive) with K-562 leukemia; 107% (inactive) in the assay with MALME-3M melanoma; 101% (inactive) with MDA-MB-231 breast; 65.5% (inactive) with RXF 393 renal; 99.3% (inactive) in the assay on SF-268 CNS. Also, the growth in the assay on SF-295 CNS is 98.2% (inactive); in the assay with SF-539 CNS, 94.7% (inactive); in the assay with UACC-257 melanoma, 101% (inactive); with M14 melanoma it was 99.9% (inactive).

Consider `COc1ccc(-n2[nH]c3c(cnc4ccccc43)c2=O)cc1`, for which the growth was 95.8% (inactive) and 101% (inactive) in the assay with DU-145 prostate; 112% (inactive) and 90.7% (inactive) in the assay on K-562 leukemia; 63.7% (inactive) and 105% (inactive) with MALME-3M melanoma; 119% (inactive) in the assay with MDA-MB-231 breast; 110% (inactive) and 98.3% (inactive) in the assay with RXF 393 renal; 103% (inactive) and 106% (inactive) with SF-268 CNS. In addition, the growth with SF-295 CNS was 86.9% (inactive) and 92.7% (inactive); with SF-539 CNS, 87.8% (inactive) and 93.4% (inactive); with UACC-257 melanoma, 109% (inactive); in the assay with M14 melanoma, 92.3% (inactive) and 104% (inactive).

For `O=[N+]([O-])c1ccc(N/N=C/C2CCCCCC2)c([N+](=O)[O-])c1`, the growth is 92% (inactive) in the assay on DU-145 prostate; 83.4% (inactive) with K-562 leukemia; 98% (inactive) in the assay with MALME-3M melanoma; 81.8% (inactive) in the assay on MDA-MB-231 breast; 98% (inactive) in the assay with RXF 393 renal; 87.4% (inactive) in the assay with SF-268 CNS. In addition, the growth in the assay on SF-295 CNS was 98.1% (inactive); with SF-539 CNS it was 99.8% (inactive); in the assay with UACC-257 melanoma, 96.5% (inactive); in the assay on M14 melanoma, 85.1% (inactive).

As to `OCCS`, the growth in the assay on DU-145 prostate was 104% (inactive); with K-562 leukemia it was 91.4% (inactive); in the assay with MALME-3M melanoma, 101% (inactive); with MDA-MB-231 breast, 99.3% (inactive); with RXF 393 renal, 110% (inactive); in the assay on SF-268 CNS, 99.5% (inactive). Moreover, the growth in the assay on SF-295 CNS is 101% (inactive); in the assay on SF-539 CNS, 100% (inactive); with UACC-257 melanoma, 90.9% (inactive); in the assay with M14 melanoma, 97.6% (inactive).

As for `O=C1CCC(=O)N1CC1CC2CCC1C2` (stereo not given), the growth is 127% (inactive) and 98.7% (inactive) in the assay on DU-145 prostate; 71.2% (inactive) and 94.1% (inactive) in the assay with K-562 leukemia; 98.1% (inactive) and 87.7% (inactive) with MALME-3M melanoma; 98.8% (inactive) in the assay with MDA-MB-231 breast; 105% (inactive) and 106% (inactive) with RXF 393 renal; 100% (inactive) and 95.2% (inactive) in the assay with SF-268 CNS. The growth in the assay with SF-295 CNS was 83.4% (inactive) and 90.2% (inactive); with SF-539 CNS, 101% (inactive) and 87.8% (inactive); with UACC-257 melanoma it was 104% (inactive) and 83.5% (inactive); in the assay with M14 melanoma it was 103% (inactive) and 95.6% (inactive).

`CCOc1ccc(/C=C\C(=O)O)cc1`: the growth in the assay with DU-145 prostate is 111% (inactive); with K-562 leukemia it was 103% (inactive); with MALME-3M melanoma, 105% (inactive); in the assay on MDA-MB-231 breast it was 108% (inactive); with RXF 393 renal, 138% (inactive); with SF-268 CNS, 115% (inactive). Also, the growth with SF-295 CNS is 103% (inactive); in the assay with SF-539 CNS it was 110% (inactive); with UACC-257 melanoma it was 109% (inactive); in the assay with M14 melanoma, 110% (inactive).

As for `CCNCc1ccccc1`, the growth is 104% (inactive) in the assay on DU-145 prostate; 96.3% (inactive) in the assay with K-562 leukemia; 101% (inactive) in the assay with MALME-3M melanoma; 110% (inactive) with MDA-MB-231 breast; 118% (inactive) in the assay on RXF 393 renal; 104% (inactive) in the assay with SF-268 CNS. For the same compound, the growth in the assay on SF-295 CNS was 105% (inactive); with SF-539 CNS, 102% (inactive); with UACC-257 melanoma it was 102% (inactive); with M14 melanoma, 109% (inactive).

Consider `CCN(CC)Cc1cc2[nH]c3c4ccc(Cl)cc4ncc3c2cc1OC`, for which the growth is 10.7% (inactive) in the assay on DU-145 prostate; -45.5% (active) in the assay on K-562 leukemia; 77.2% (inactive) and 107% (inactive) in the assay on MALME-3M melanoma; -4.73% (active) and 16.6% (inactive) in the assay on MDA-MB-231 breast; -43.2% (active) and -29.8% (active) in the assay with RXF 393 renal; 22.9% (inactive) and 89.1% (inactive) in the assay on SF-268 CNS. Further, the growth is 102% (inactive) and 90.9% (inactive) with SF-295 CNS; -73.3% (active) and -71.9% (active) in the assay on SF-539 CNS; 94.5% (inactive) and 104% (inactive) with UACC-257 melanoma; -49.3% (active) and -42.6% (active) with M14 melanoma.

For the compound `N=C(N)N1CCc2ccccc2C1`, the growth in the assay on DU-145 prostate is 105% (inactive) and 97.3% (inactive); in the assay with K-562 leukemia, 71.4% (inactive) and 108% (inactive); in the assay on MALME-3M melanoma, 82% (inactive) and 110% (inactive); in the assay with MDA-MB-231 breast, 99% (inactive) and 103% (inactive); in the assay on RXF 393 renal it was 97.2% (inactive) and 121% (inactive); in the assay with SF-268 CNS, 98.9% (inactive) and 97.3% (inactive). In addition, the growth in the assay on SF-295 CNS is 88% (inactive) and 106% (inactive); in the assay with SF-539 CNS, 104% (inactive) and 96.8% (inactive); with UACC-257 melanoma, 86.5% (inactive) and 95.4% (inactive); with M14 melanoma, 93.2% (inactive) and 108% (inactive).

In the case of `C/C=C(/C(=O)NC(N)=O)C(C)C`, the growth in the assay with DU-145 prostate was 105% (inactive); with K-562 leukemia, 109% (inactive); with MALME-3M melanoma it was 106% (inactive); in the assay with MDA-MB-231 breast, 114% (inactive); in the assay with RXF 393 renal, 171% (inactive); in the assay with SF-268 CNS, 87.2% (inactive). For the same compound, the growth in the assay with SF-295 CNS is 108% (inactive); with SF-539 CNS, 115% (inactive); in the assay with UACC-257 melanoma, 104% (inactive); with M14 melanoma it was 93.9% (inactive).
